In publication PMC7862700, “An all-to-all approach to the identification of sequence-specific readers for epigenetic DNA modifications on cytosine”:

Experiments:
Assay in all cases: DAPPL (digital affinity profiling via proximity ligation, sequencing); 10 mM Tris-HCl pH 7.5, 50 mM NaCl, 1 mM DTT, 4% glycerol, room temperature, 30 min; GST-TFs on glutathione beads, 16-mer random dsDNA library, 0.1% formaldehyde crosslink after washing; high values mean tight binding
Conditions in all cases: protein: recombinant; tags: N-terminal GST; dsDNA, one strand shown
FEV = biological target: T1, FEV (Homo sapiens, UniProt Q99581 1-238)
T1 sequence: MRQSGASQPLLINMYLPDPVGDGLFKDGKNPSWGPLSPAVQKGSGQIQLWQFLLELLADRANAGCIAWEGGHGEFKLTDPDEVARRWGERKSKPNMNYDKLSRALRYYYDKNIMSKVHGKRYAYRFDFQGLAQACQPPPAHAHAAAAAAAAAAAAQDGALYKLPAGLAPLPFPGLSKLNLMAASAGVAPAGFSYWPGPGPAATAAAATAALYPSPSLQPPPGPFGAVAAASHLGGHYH
Outline: (§1)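 Yeast served to express human transcription factors as GST fusions, which were then captured on glutathione beads and labelled with DNA barcodes. Pooled with a tag-only sample, they were incubated with 200 nmole of a 16-mer random double-stranded DNA library for 30 min at room temperature in Tris/NaCl/DTT/glycerol buffer, washed, crosslinked with 0.1% formaldehyde, ligated by proximity, amplified by PCR and sequenced. Dividing each hexamer's read frequency for a factor by its frequency for the tag-only sample gives the binding signal.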

ETV5 = ETV5 (Homo sapiens, UniProt P41161 1-510)
Outline: as §1

SPIC = biological target: T2, SPIC (Homo sapiens, UniProt Q8N5J4 1-248)
T2 sequence: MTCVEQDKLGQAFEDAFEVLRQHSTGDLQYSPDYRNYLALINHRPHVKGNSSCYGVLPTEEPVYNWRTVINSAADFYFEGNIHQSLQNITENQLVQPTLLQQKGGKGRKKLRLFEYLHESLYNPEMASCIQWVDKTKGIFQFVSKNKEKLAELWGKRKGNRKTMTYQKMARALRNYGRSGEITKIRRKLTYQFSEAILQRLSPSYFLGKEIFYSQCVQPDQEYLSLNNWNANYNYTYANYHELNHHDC
Outline: as §1

ELF4 = ELF4 (Homo sapiens, UniProt Q99607 1-663)
Outline: as §1

ELK4 = biological target: T3, ELK4 (Homo sapiens, UniProt P28324-2 1-405)
T3 sequence: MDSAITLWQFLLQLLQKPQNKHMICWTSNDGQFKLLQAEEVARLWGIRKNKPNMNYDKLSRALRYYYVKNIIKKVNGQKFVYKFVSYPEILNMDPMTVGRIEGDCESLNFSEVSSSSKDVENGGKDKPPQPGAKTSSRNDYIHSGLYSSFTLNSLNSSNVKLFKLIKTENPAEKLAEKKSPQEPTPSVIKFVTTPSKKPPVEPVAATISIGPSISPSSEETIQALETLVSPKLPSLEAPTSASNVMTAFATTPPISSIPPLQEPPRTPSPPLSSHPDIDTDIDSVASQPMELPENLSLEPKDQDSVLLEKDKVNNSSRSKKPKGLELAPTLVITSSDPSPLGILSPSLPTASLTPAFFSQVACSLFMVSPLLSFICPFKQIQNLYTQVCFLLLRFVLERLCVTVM
Outline: as §1

ETV2 = biological target: T4, ETV2 (Homo sapiens, UniProt O00321 1-342)
T4 sequence: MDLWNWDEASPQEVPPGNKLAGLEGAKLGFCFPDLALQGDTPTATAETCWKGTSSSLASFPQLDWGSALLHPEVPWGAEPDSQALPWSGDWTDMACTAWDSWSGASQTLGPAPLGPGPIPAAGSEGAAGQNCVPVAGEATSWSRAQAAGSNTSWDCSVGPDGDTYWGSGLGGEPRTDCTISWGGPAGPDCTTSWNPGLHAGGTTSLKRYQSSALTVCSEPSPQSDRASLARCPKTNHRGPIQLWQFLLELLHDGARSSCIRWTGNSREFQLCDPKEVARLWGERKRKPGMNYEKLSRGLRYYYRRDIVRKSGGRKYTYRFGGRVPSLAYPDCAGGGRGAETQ
Outline: as §1

ELF3 = biological target: T5, ELF3 (Homo sapiens, UniProt P78545 1-371)
T5 sequence: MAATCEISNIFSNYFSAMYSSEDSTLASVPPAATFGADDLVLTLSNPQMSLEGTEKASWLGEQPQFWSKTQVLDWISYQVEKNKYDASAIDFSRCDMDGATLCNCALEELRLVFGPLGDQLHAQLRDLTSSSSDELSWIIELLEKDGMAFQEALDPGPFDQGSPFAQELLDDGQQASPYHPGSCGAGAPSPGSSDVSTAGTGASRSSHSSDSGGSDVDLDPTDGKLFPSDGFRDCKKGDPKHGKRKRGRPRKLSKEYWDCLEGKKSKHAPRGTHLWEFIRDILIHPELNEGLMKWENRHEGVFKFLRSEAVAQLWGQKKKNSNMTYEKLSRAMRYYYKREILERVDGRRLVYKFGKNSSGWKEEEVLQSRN
Outline: as §1

ETV1 = ETV1 (Homo sapiens, UniProt P50549 1-477)
Outline: as §1

ERF = biological target: T6, ERF (Homo sapiens, UniProt P50548 1-548)
T6 sequence: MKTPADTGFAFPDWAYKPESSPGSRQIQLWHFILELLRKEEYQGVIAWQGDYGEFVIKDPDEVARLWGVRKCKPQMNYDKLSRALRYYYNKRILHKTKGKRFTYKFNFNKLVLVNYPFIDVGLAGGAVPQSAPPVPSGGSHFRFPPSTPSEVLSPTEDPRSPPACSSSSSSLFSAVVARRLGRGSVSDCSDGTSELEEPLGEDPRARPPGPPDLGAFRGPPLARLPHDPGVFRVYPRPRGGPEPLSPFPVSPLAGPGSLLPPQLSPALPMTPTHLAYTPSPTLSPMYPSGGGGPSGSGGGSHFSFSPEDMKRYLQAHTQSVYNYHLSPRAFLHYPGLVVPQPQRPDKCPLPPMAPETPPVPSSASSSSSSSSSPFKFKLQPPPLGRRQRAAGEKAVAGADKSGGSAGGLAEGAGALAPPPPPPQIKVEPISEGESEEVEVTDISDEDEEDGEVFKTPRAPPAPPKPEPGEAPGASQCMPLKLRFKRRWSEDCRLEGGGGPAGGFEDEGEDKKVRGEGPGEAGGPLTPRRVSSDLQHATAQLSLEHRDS
Outline: as §1

ETV3L = biological target: T7, ETV3L (Homo sapiens, UniProt Q6ZN32 1-361)
T7 sequence: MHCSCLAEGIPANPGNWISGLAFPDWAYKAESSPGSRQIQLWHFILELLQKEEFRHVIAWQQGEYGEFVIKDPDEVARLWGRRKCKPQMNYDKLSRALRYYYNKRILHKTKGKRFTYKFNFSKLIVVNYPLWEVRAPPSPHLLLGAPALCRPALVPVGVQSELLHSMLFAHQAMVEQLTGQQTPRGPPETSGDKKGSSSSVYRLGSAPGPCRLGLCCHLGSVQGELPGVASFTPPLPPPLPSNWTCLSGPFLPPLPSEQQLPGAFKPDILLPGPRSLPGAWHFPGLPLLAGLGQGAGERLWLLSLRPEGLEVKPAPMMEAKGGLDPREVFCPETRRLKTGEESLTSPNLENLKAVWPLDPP
Outline: as §1

ETS2 = biological target: T8, ETS2 (Homo sapiens, UniProt P15036 1-469)
T8 sequence: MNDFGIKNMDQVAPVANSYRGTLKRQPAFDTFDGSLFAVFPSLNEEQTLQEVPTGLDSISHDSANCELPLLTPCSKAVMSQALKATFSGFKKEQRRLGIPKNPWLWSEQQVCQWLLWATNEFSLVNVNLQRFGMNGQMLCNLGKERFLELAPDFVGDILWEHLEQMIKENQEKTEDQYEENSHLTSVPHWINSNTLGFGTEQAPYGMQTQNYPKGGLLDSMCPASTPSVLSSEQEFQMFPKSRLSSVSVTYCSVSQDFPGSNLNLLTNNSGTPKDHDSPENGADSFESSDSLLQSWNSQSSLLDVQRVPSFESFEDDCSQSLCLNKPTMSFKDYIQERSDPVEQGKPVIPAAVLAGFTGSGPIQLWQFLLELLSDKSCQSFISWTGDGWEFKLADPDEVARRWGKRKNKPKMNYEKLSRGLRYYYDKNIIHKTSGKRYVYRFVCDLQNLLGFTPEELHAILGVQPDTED
Outline: as §1

SPDEF = biological target: T9, SPDEF (Homo sapiens, UniProt O95238 1-335)
T9 sequence: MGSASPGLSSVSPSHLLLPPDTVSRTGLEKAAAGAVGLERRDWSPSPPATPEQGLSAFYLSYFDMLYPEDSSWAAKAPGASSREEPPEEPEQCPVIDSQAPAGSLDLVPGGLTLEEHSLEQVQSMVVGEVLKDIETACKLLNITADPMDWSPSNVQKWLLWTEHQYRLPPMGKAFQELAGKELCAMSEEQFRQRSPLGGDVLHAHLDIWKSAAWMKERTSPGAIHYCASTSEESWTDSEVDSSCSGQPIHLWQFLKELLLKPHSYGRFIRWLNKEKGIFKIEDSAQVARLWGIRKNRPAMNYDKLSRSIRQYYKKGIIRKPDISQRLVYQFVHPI
Outline: as §1

ELF5 = biological target: T10, ELF5 (Homo sapiens, UniProt Q9UKW6-2 1-255)
T10 sequence: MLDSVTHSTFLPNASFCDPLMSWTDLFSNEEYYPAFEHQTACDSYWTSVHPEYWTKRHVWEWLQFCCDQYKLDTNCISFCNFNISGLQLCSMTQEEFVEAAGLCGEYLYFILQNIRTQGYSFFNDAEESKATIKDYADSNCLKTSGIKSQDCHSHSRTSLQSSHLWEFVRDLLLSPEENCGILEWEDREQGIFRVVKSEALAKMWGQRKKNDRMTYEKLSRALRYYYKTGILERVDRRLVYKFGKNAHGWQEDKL
Outline: as §1

ETV3 = biological target: T11, ETV3 (Homo sapiens, UniProt P41162-2 1-143)
T11 sequence: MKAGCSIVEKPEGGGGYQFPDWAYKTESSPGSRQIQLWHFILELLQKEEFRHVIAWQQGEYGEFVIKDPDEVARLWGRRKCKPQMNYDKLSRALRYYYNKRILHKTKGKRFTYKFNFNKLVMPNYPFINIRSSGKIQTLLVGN
Outline: as §1

ETV6 = ETV6 (Homo sapiens, UniProt P41212 1-452)
Outline: as §1

ETV7 = biological target: T12, ETV7 (Homo sapiens, UniProt Q9Y603 1-341)
T12 sequence: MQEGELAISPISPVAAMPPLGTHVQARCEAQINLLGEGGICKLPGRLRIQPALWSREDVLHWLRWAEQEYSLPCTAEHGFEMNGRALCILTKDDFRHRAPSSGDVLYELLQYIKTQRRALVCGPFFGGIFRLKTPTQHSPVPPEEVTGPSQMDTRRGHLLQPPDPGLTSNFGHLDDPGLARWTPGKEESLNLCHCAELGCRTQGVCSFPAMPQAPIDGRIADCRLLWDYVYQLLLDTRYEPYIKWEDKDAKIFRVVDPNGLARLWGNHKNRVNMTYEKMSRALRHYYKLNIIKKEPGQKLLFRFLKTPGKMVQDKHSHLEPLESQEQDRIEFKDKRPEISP
Outline: as §1

ETV5, sequence (P41161 whole entry): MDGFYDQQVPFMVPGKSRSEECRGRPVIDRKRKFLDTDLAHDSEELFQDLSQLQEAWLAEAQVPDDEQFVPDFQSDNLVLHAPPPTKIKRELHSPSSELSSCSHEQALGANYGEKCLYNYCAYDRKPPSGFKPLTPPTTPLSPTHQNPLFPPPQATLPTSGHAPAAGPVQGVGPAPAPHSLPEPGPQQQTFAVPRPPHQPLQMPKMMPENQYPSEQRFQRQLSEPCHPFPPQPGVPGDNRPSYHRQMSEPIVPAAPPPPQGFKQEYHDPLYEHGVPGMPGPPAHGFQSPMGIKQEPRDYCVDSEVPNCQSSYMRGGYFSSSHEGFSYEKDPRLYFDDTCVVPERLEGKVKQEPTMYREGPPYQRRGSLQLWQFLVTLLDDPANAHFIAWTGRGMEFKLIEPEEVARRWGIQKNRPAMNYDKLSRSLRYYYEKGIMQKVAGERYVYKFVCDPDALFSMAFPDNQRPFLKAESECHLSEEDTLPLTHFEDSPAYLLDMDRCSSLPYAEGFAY
ETV6, sequence (P41212 whole entry): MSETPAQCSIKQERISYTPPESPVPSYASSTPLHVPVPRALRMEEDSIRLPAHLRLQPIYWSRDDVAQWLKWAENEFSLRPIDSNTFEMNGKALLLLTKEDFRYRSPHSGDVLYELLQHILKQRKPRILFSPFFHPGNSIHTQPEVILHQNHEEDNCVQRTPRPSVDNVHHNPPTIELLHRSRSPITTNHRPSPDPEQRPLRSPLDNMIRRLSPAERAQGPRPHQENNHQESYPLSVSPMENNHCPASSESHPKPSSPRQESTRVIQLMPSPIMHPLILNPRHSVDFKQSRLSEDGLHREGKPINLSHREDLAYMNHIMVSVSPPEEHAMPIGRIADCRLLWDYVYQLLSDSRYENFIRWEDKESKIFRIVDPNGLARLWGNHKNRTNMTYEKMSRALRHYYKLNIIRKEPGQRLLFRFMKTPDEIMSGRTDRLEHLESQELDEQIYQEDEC
ETV1, sequence (P50549 whole entry): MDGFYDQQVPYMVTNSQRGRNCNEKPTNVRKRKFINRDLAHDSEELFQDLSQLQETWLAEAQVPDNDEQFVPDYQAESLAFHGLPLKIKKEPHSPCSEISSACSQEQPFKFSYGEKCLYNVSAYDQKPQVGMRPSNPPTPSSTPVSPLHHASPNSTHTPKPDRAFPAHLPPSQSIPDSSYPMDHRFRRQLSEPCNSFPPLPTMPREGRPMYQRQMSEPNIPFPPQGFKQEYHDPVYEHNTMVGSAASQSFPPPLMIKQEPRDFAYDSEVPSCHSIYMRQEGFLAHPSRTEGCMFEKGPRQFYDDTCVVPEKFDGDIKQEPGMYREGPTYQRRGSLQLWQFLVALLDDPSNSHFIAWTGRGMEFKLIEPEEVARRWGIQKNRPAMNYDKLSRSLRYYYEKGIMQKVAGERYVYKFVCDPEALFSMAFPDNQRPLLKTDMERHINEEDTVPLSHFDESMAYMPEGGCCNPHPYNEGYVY
ELF4, sequence (Q99607 whole entry): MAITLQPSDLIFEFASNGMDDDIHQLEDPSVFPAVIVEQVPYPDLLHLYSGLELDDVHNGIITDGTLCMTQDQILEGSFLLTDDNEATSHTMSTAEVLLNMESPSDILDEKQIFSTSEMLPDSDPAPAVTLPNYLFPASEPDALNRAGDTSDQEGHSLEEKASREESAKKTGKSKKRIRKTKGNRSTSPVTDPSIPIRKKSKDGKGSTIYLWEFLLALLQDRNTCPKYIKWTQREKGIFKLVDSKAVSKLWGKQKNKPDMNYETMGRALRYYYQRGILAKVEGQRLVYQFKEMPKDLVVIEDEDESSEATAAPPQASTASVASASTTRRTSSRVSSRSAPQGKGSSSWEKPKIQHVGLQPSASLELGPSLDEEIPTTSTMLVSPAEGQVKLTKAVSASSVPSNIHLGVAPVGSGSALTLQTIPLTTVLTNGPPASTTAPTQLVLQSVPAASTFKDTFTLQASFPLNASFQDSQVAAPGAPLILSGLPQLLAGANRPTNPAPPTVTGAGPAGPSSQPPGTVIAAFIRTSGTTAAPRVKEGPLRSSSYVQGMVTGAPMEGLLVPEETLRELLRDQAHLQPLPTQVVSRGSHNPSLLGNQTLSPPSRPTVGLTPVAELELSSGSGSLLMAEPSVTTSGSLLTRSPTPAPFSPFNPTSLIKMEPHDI

Sequence	binding signal (FEV)	binding signal (ETV5)	binding signal (SPIC)	binding signal (ELF4)	binding signal (ELK4)	binding signal (ETV2)	binding signal (ELF3)	binding signal (ETV1)	binding signal (ERF)	binding signal (ETV3L)	binding signal (ETS2)	binding signal (SPDEF)	binding signal (ELF5)	binding signal (ETV3)	binding signal (ETV6)	binding signal (ETV7)
CACAAT	1.06 fold enrichment (6-mer frequency, TF over GST control)	1.1 fold enrichment (6-mer frequency, TF over GST control)	1.13 fold enrichment (6-mer frequency, TF over GST control)	1.09 fold enrichment (6-mer frequency, TF over GST control)	1.12 fold enrichment (6-mer frequency, TF over GST control)	1.06 fold enrichment (6-mer frequency, TF over GST control)	1.19 fold enrichment (6-mer frequency, TF over GST control)	1.09 fold enrichment (6-mer frequency, TF over GST control)	1.18 fold enrichment (6-mer frequency, TF over GST control)	1.08 fold enrichment (6-mer frequency, TF over GST control)	1.13 fold enrichment (6-mer frequency, TF over GST control)	1.07 fold enrichment (6-mer frequency, TF over GST control)	1.06 fold enrichment (6-mer frequency, TF over GST control)	1.12 fold enrichment (6-mer frequency, TF over GST control)	1.09 fold enrichment (6-mer frequency, TF over GST control)	
CCCCAC	1.29 fold enrichment (6-mer frequency, TF over GST control)	1.18 fold enrichment (6-mer frequency, TF over GST control)	1.33 fold enrichment (6-mer frequency, TF over GST control)	1.28 fold enrichment (6-mer frequency, TF over GST control)	1.36 fold enrichment (6-mer frequency, TF over GST control)	1.2 fold enrichment (6-mer frequency, TF over GST control)	1.25 fold enrichment (6-mer frequency, TF over GST control)	1.11 fold enrichment (6-mer frequency, TF over GST control)	1.14 fold enrichment (6-mer frequency, TF over GST control)	1.28 fold enrichment (6-mer frequency, TF over GST control)	1.22 fold enrichment (6-mer frequency, TF over GST control)	1.2 fold enrichment (6-mer frequency, TF over GST control)	1.19 fold enrichment (6-mer frequency, TF over GST control)	1.2 fold enrichment (6-mer frequency, TF over GST control)	1.1 fold enrichment (6-mer frequency, TF over GST control)	1.11 fold enrichment (6-mer frequency, TF over GST control)
